Data reported in PubChem BioAssay (NCATS).
Inconclusive results are not listed. Calls of active or inactive are those of the source. Unless noted, the call rests on the fitted dose curve; in most records, active means well fitted inhibition curve with a large enough effect; inconclusive means small, poorly fitted or top-dose-only effect; inactive means no such curve, though single readings can be large or run the other way.

Assay: High-throughput drug toxicity screening in the BPDCN cell line Cal-1 (AID 1224825; call rule not given here;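 further: cells exposed to compounds for 48 h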)
Details: Cal-1 BPDCN cell viability, qHTS; at 45.8 µM (top of the series)
Procedure, shortened: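 Percent activity derived from CellTiter-Glo luminescence, scaling DMSO to 100% and 9.2 uM final bortezomib to 0%. BPDCN Cal-1 cells (500/well, RPMI plus 10% FBS) incubated with compounds 48 hours at 37C before reading.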

Row | Compound | viability (% of control) [%]
1 | Clc1ccccc1C(c1ccccc1)(c1ccccc1)n1cccn1 | 108
2 | O=C(N[C@@H](COc1ccc2[nH]c(=O)[nH]c2c1)c1ccccc1)c1cccn(Cc2ccc(F)c(F)c2)c1=O | 36.8
3 | CCOC(=O)c1cncn1[C@H](C)c1ccccc1 | 105
4 | CC(=O)OCC1=C(C(=O)O)N2C(=O)[C@@H](N)[C@@H]2SC1 | 15.5
5 | CC[C@@H](C(N)=O)N1CCCC1=O | 113
6 | COc1cc([C@@H]2c3cc4c(cc3[C@@H](O)C3COC(=O)C32)OCO4)cc(OC)c1O (some centres not stated) | 5.19
7 | CCCC[N+]1(C)[C@H]2CC(OC(=O)[C@H](CO)c3ccccc3)C[C@H]1[C@H]1O[C@H]12 (some centres not stated) | 120
8 | CN(C)[C@@H]1C(=O)C(C(N)=O)=C(O)[C@@]2(O)C(=O)C3=C(O)c4c(O)cccc4[C@@](C)(O)[C@H]3[C@H](O)[C@@H]12 | 100
9 | C[C@]12CC[C@@H]3[C@@H](CCC4=CC(=O)CC[C@@H]43)[C@@H]1CC[C@@H]2OC(=O)CCc1ccccc1 | 104
10 | CC(C)(C)c1cc(C=C(C#N)C#N)cc(Br)c1O | 11
11 | CCNC(=O)CC1N=C(c2ccc(Cl)cc2)c2cc(OC)ccc2-n2c(C)nnc21 (configuration not stated) | 11.7
12 | c1ccc2c(CN3CCNCC3)cccc2c1 | 99
13 | CC(N[C@H]1C[C@H]1c1ccccc1)c1ccc2c(c1)OCCO2 (some centres not stated) | 96.1
14 | O=S(=O)(F)Cc1ccccc1 | 97.3
15 | CC(=CCCC1=CCC(C2=CC(=O)OC2O)OC1O)CCC1=C(C)CCCC1(C)C (configuration not stated) | 103
16 | CC(C)[C@]12O[C@@H]1[C@@H]1O[C@]13[C@]1(O[C@H]1C[C@@H]1C4=C(CC[C@@]13C)C(=O)OC4)[C@H]2O | 2.1
17 | Cc1[nH]nc2ccc(-c3cncc(OC[C@@H](N)Cc4c[nH]c5ccccc45)c3)cc12 | 1.66
18 | CC(=O)N(C)c1cccc(-c2ccnc3c(C(=O)c4cccs4)cnn23)c1 | 72.5
19 | CN1[C@H]2CC(O)C[C@H]1[C@H]1O[C@H]12 (some centres not stated) | 52.9

Row | Compound | viability (% of control) [%]
20 | CC=C(C)C(=O)N[C@@H](c1ccccc1)[C@@H](O)C(=O)O[C@H]1C[C@@]2(O)[C@@H](OC(=O)c3ccccc3)[C@@H]3[C@]4(OC(C)=O)CO[C@@H]4C[C@H](O)[C@@]3(C)C(=O)[C@H](OC(C)=O)C(=C1C)C2(C)C | 19.1
21 | O=C(NCC1CCOCC1)c1cnc(Nc2ccc(Cl)cc2Cl)nc1C(F)(F)F | 7.59
22 | CCOP(=O)(OCC)C(C)NC(=O)N(CCCl)N=O (configuration not stated) | 103
23 | CC=C(C)C(=O)O[C@H]1C(C)=C2[C@@H]3OC(=O)[C@@](C)(O)[C@@]3(O)[C@@H](OC(=O)CCC)C[C@](C)(OC(C)=O)[C@@H]2[C@@H]1OC(=O)CCCCCCC | 2.54
24 | CC(C)(C)[C@]1(O)C[C@@H]2OC(=O)C[C@@]23C(=O)O[C@@H]2OC(=O)[C@H](O)C213 (some centres not stated) | 124
25 | CSCC[C@@H](NC(=O)[C@@H](Cc1ccccc1)NC(=O)CNC(=O)CNC(=O)[C@@H](N)Cc1ccc(O)cc1)C(=O)O | 134
26 | CC[C@@]1(O)C(=O)OCc2c1cc1n(c2=O)Cc2cc3ccccc3nc2-1 | 3.88
27 | O=C(Oc1ccc([N+](=O)[O-])cc1)N1CCN(Cc2cccc(Oc3ccccc3)c2)CC1 | 54.4
28 | CCN1C[C@]2(OC(=O)c3ccccc3NC(C)=O)CC[C@H](OC)[C@@]34[C@H]5CC6[C@@H](OC)C[C@](O)(C(C[C@@H]23)[C@@H]14)[C@@]5(O)[C@@H]6OC | 108
29 | C[C@@H]1CC[C@H]2[C@@H](C)C(=O)O[C@@H]3O[C@@]4(C)CC[C@H]1[C@]32OO4 | 98.1
30 | NC1=NC(=O)N2CC12 (configuration not stated) | 7.57
31 | COc1ccc(N(C(=O)Oc2c(C)cccc2C)c2ccnc(Nc3ccc(N4CCN(C)CC4)cc3)n2)c(OC)c1 | 13.7
32 | CC(C)(O)C(=O)Nc1ccc([N+](=O)[O-])c(C(F)(F)F)c1 | 14.7
33 | C#C[C@]1(O)C=C[C@@H]2[C@@H]3CCC4=CC(=O)CC[C@@H]4[C@H]3CC[C@@]21CC | 74.7
34 | CC1(N2CCC(n3c([C@@H]4CCCNC4)nc4ccccc43)CC2)CCCCCCC1 | 5.69
35 | C[C@]12CC[C@H]3[C@@H](CCC4=CC(=O)CC[C@@]43C)[C@H]1CC[C@H]2O | 101
36 | O=C(Oc1ccc([N+](=O)[O-])cc1)N1CCC(C(O)(c2ccc3c(c2)OCO3)c2ccc3c(c2)OCO3)CC1 | 64.3
37 | C[C@]12CC[C@H](O)CC1=CC[C@H]1[C@H]3CCC(=O)[C@@]3(C)CC[C@@H]12 | 104

Assay: qHTS assay for measurement of the activity of small molecule inhibitors on Zika virus induced Caspase-3 activity in human iPSC derived neural progenitor cells (hNPCs) (AID 1224857); further: % of control where 0% means no effect; nearly all actives have a fitted effect of over 65% in size
Details: hNPCs ZIKV-induced caspase-3/7, Caspase-Glo luminescence, 6 h; series mostly up to 45.7 µM; activity change, negative = inhibition: at the top concentration
Procedure, shortened: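 Pretreat hNPCs with compound 1 h; infect ZIKV 2 FFU/cell; 6 h 37 C, 5% CO2; Caspase-Glo 3/7, 30 min RT; luminescence; normalize to no-virus and virus-only wells.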

Row | Compound | activity change, negative = inhibition | Potency
38 | Clc1ccccc1C(c1ccccc1)(c1ccccc1)n1cccn1 | 10.4% (inactive) | 
39 | O=C(N[C@@H](COc1ccc2[nH]c(=O)[nH]c2c1)c1ccccc1)c1cccn(Cc2ccc(F)c(F)c2)c1=O | -6.33% (inactive) | 
40 | CCOC(=O)c1cncn1[C@H](C)c1ccccc1 | 63.1% (inactive) | 
41 | CC(=O)OCC1=C(C(=O)O)N2C(=O)[C@@H](N)[C@@H]2SC1 | -31.4% (inactive) | 
42 | CC[C@@H](C(N)=O)N1CCCC1=O |  | inactive
43 | COc1cc([C@@H]2c3cc4c(cc3[C@@H](O)C3COC(=O)C32)OCO4)cc(OC)c1O (some centres not stated) | 156% (inactive) | 
44 | CCCC[N+]1(C)[C@H]2CC(OC(=O)[C@H](CO)c3ccccc3)C[C@H]1[C@H]1O[C@H]12 (some centres not stated) | 3.28% (inactive) | 
45 | CN(C)[C@@H]1C(=O)C(C(N)=O)=C(O)[C@@]2(O)C(=O)C3=C(O)c4c(O)cccc4[C@@](C)(O)[C@H]3[C@H](O)[C@@H]12 | -2.39% (inactive) | 
46 | C[C@]12CC[C@@H]3[C@@H](CCC4=CC(=O)CC[C@@H]43)[C@@H]1CC[C@@H]2OC(=O)CCc1ccccc1 | 125% (inactive) | 
47 | CC(C)(C)c1cc(C=C(C#N)C#N)cc(Br)c1O | -10.3% (inactive) | 
48 | CCNC(=O)CC1N=C(c2ccc(Cl)cc2)c2cc(OC)ccc2-n2c(C)nnc21 (configuration not stated) | 12.1% (inactive) | 
49 | c1ccc2c(CN3CCNCC3)cccc2c1 | 19.5% (inactive) | 
50 | CC(N[C@H]1C[C@H]1c1ccccc1)c1ccc2c(c1)OCCO2 (some centres not stated) | -13.1% (inactive) | 
51 | O=S(=O)(F)Cc1ccccc1 | 0.002% (inactive) | 
52 | CC(=CCCC1=CCC(C2=CC(=O)OC2O)OC1O)CCC1=C(C)CCCC1(C)C (configuration not stated) | 46.6% (inactive) | 
53 | CC(C)[C@]12O[C@@H]1[C@@H]1O[C@]13[C@]1(O[C@H]1C[C@@H]1C4=C(CC[C@@]13C)C(=O)OC4)[C@H]2O | 43.5% (inactive) | 
54 | Cc1[nH]nc2ccc(-c3cncc(OC[C@@H](N)Cc4c[nH]c5ccccc45)c3)cc12 | 30.9% (inactive) | 
55 | CC(=O)N(C)c1cccc(-c2ccnc3c(C(=O)c4cccs4)cnn23)c1 | 56.9% (inactive) | 

Row | Compound | activity change, negative = inhibition | Potency
56 | CN1[C@H]2CC(O)C[C@H]1[C@H]1O[C@H]12 (some centres not stated) | 129% (inactive) | 
57 | CC=C(C)C(=O)N[C@@H](c1ccccc1)[C@@H](O)C(=O)O[C@H]1C[C@@]2(O)[C@@H](OC(=O)c3ccccc3)[C@@H]3[C@]4(OC(C)=O)CO[C@@H]4C[C@H](O)[C@@]3(C)C(=O)[C@H](OC(C)=O)C(=C1C)C2(C)C | 1.23% (inactive) | 
58 | O=C(NCC1CCOCC1)c1cnc(Nc2ccc(Cl)cc2Cl)nc1C(F)(F)F | 16.3% (inactive) | 
59 | CCOP(=O)(OCC)C(C)NC(=O)N(CCCl)N=O (configuration not stated) | -5.91% (inactive) | 
60 | CC=C(C)C(=O)O[C@H]1C(C)=C2[C@@H]3OC(=O)[C@@](C)(O)[C@@]3(O)[C@@H](OC(=O)CCC)C[C@](C)(OC(C)=O)[C@@H]2[C@@H]1OC(=O)CCCCCCC | -3.34% (inactive) | 
61 | CC(C)(C)[C@]1(O)C[C@@H]2OC(=O)C[C@@]23C(=O)O[C@@H]2OC(=O)[C@H](O)C213 (some centres not stated) | -29.4% (inactive) | 
62 | CSCC[C@@H](NC(=O)[C@@H](Cc1ccccc1)NC(=O)CNC(=O)CNC(=O)[C@@H](N)Cc1ccc(O)cc1)C(=O)O | 8.99% (inactive) | 
63 | CC[C@@]1(O)C(=O)OCc2c1cc1n(c2=O)Cc2cc3ccccc3nc2-1 |  | inactive
64 | O=C(Oc1ccc([N+](=O)[O-])cc1)N1CCN(Cc2cccc(Oc3ccccc3)c2)CC1 | 17.6% (inactive) | 
65 | CCN1C[C@]2(OC(=O)c3ccccc3NC(C)=O)CC[C@H](OC)[C@@]34[C@H]5CC6[C@@H](OC)C[C@](O)(C(C[C@@H]23)[C@@H]14)[C@@]5(O)[C@@H]6OC | 12.5% (inactive) | 
66 | NC1=NC(=O)N2CC12 (configuration not stated) | 29.3% (inactive) | 
67 | COc1ccc(N(C(=O)Oc2c(C)cccc2C)c2ccnc(Nc3ccc(N4CCN(C)CC4)cc3)n2)c(OC)c1 | 41.8% (inactive) | 
68 | CC(C)(O)C(=O)Nc1ccc([N+](=O)[O-])c(C(F)(F)F)c1 | 29.6% (inactive) | 
69 | C#C[C@]1(O)C=C[C@@H]2[C@@H]3CCC4=CC(=O)CC[C@@H]4[C@H]3CC[C@@]21CC | 4.88% (inactive) | 
70 | C[C@]12CC[C@H]3[C@@H](CCC4=CC(=O)CC[C@@]43C)[C@H]1CC[C@H]2O | -3.17% (inactive) | 
71 | O=C(Oc1ccc([N+](=O)[O-])cc1)N1CCC(C(O)(c2ccc3c(c2)OCO3)c2ccc3c(c2)OCO3)CC1 | -1.74% (inactive) | 
72 | C[C@]12CC[C@H](O)CC1=CC[C@H]1[C@H]3CCC(=O)[C@@]3(C)CC[C@@H]12 | 7.19% (inactive) | 
